About 83,000 compounds went through this panel and 20% of them were active in at least one assay; those are over-represented in the sample as a whole.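 96-well plates, one dose, 48 hours. Percent growth reported; active if below 10.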 Activity calls are given as the source filed them.
Columns and labels:
Assay in all cases: NCI-60 one-dose screen, 48 h (100 = growth as untreated, 0 = no growth, -100 = all killed)
Details in all cases: 10 µM unless noted
[1] = system: EKVX NSCLC
[2] = system: SN12C renal
[3] = system: UO-31 renal
[4] = system: TK-10 renal
[5] = system: ACHN renal
[6] = system: CAKI-1 renal
[7] = system: A498 renal
[8] = system: CCRF-CEM leukemia
[9] = system: MOLT-4 leukemia
[10] = system: SR leukemia
[11] = system: RPMI-8226 leukemia
[12] = system: OVCAR-8 ovarian
[13] = system: OVCAR-5 ovarian
[14] = system: OVCAR-4 ovarian
[15] = system: SK-OV-3 ovarian
[16] = system: IGROV1 ovarian
[17] = system: OVCAR-3 ovarian
[18] = system: NCI/ADR-RES ovarian

Measured: growth

C#Cc1cccc(Nc2ncnc3cc(OCCOC)c(OCCOC)cc23)c1
inactive: [1] 39.6% | [2] 50.5% | [3] 17.3% | [5] 11.3% | [7] 20.2% | [8] 71.2% | [9] 56.1% | [10] 51.3% | [11] 70.1% | [12] 40.4% | [13] 48.4% | [14] 54.3% | [17] 64.2% | [18] 56.9%
active: [4] -6.62% | [6] 6.29% | [15] -21.9% | [16] 8.02%

CCc1nc(C(N)=O)c(Nc2ccc(N3CCC(N4CCN(C)CC4)CC3)c(OC)c2)nc1NC1CCOCC1
inactive: [1] 46.6% | [2] 29.2% | [4] 25.4% | [5] 29% | [6] 20.2% | [9] 17.2% | [11] 28.3% | [12] 39.6% | [13] 26.5% | [14] 81.2% | [17] 53.4% | [18] 32%
active: [3] 4.67% | [7] -92.6% | [8] 6.04% | [10] 1.01% | [15] 4.92% | [16] 4.12%

Cc1cnc(NC(=O)Nc2cc(Br)c(C)cc2OC[C@@H]2CNCCO2)cn1
active: [3] -12.3% | [5] 3.08% | [6] 1.9% | [8] 4.56% | [9] 2.6% | [10] -18.5% | [12] 1.6% | [18] 7.93%
inactive: [1] 25.9% | [2] 39.5% | [4] 28.8% | [7] 18.1% | [11] 13% | [13] 36.6% | [14] 45.6% | [15] 32% | [16] 30.5% | [17] 22.2%

CCc1cc2c(cc1N1CCC(N3CCOCC3)CC1)C(C)(C)c1[nH]c3cc(C#N)ccc3c1C2=O
active: [2] -14.9% | [3] -67.2% | [4] -12.1% | [5] -27.3% | [6] -46.7% | [7] -37.1% | [10] -3.84% | [12] -11.3% | [13] -8.72% | [14] -50.9% | [15] -22.5% | [16] -41.6% | [17] 4.44% | [18] -1.18%
inactive: [1] 15.9% | [8] 22.4% | [9] 25.4% | [11] 15.7%

COc1cc2c(Nc3ccc(Br)cc3F)ncnc2cc1OCC1CCN(C)CC1
active: [3] -88.3% | [4] -4.33% | [5] 9.47% | [6] 0.316% | [7] -71.1% | [10] -6.08% | [15] -5.59% | [16] -21.9%
inactive: [1] 35.4% | [2] 16.9% | [8] 14.5% | [9] 18.1% | [11] 26.8% | [12] 27.6% | [13] 34.8% | [14] 36.4% | [17] 42.4% | [18] 30.3%

CNC(=O)c1ccccc1Nc1nc(Nc2ccc3c(c2OC)CCC[C@H](N2CCN(CCO)CC2)C3)ncc1Cl
inactive: [1] 11.8% | [4] 26.2% | [12] 12.5% | [13] 11.1% | [17] 30.7% | [18] 14%
active: [2] 7.63% | [3] 6.91% | [5] 5.75% | [6] -26.6% | [7] -64.3% | [8] 7.29% | [9] -23.5% | [10] -5.84% | [11] -13% | [14] 4.95% | [15] -6.83% | [16] -36.9%

N#CC[C@H](C1CCCC1)n1cc(-c2ncnc3[nH]ccc23)cn1
active: [10] 2.14%
inactive: [1] 82.7% | [2] 66.3% | [3] 26.8% | [4] 41.5% | [5] 52.1% | [6] 34.9% | [7] 64% | [8] 58.5% | [9] 56.1% | [11] 81.2% | [12] 64.4% | [13] 50.1% | [14] 81.5% | [15] 38.4% | [16] 38% | [17] 83% | [18] 87.9%

Cc1cc(Nc2ncnc3ccc(NC4=NC(C)(C)CO4)cc23)ccc1Oc1ccn2ncnc2c1
inactive: [1] 41.6% | [2] 33.1% | [3] 14.9% | [5] 21.1% | [6] 13.8% | [8] 11.7% | [9] 16.7% | [11] 24.3% | [12] 37.3% | [13] 14.3% | [14] 44.2% | [15] 14.6% | [17] 46.8% | [18] 63.3%
active: [4] 1.72% | [7] -16% | [10] -14.4% | [16] -19.6%

Cc1cc(Nc2cc(N3CCN(C)CC3)nc(Sc3ccc(NC(=O)C4CC4)cc3)n2)n[nH]1
active: [7] -16%
inactive: [1] 76.6% | [2] 33.4% | [3] 22.3% | [4] 38.8% | [5] 42.4% | [6] 31.8% | [8] 35.6% | [9] 26% | [10] 16.7% | [11] 44.8% | [12] 38.6% | [13] 29% | [14] 77% | [15] 27.6% | [16] 30.7% | [17] 61.5% | [18] 73.8%

O=c1[nH]c([C@@H]2CCCN2)nc2c1oc1ccc(Cl)cc12
inactive: [1] 61.4% | [2] 81.3% | [3] 58.4% | [4] 52.3% | [5] 71.5% | [6] 42.4% | [8] 63.1% | [9] 68.4% | [10] 34.1% | [11] 86.6% | [12] 72.9% | [13] 49.8% | [14] 84.5% | [15] 24% | [16] 81.3% | [17] 65% | [18] 82.9%
active: [7] 6.25%

Cn1cnc(-c2cc3nccc(Oc4ccc(NC(=S)NC(=O)Cc5ccccc5)cc4F)c3s2)c1
inactive: [1] 109% | [2] 54.1% | [3] 72.2% | [4] 85.1% | [5] 80.4% | [6] 80.8% | [7] 62.9% | [8] 58.6% | [9] 69.4% | [10] 69.3% | [11] 54.9% | [12] 75.9% | [13] 111% | [14] 86.7% | [15] 82.6% | [16] 95.4% | [17] 80.5% | [18] 96%

COc1ncc(-c2ccc3nccc(-c4ccnnc4)c3c2)cc1NS(=O)(=O)c1ccc(F)cc1F
inactive: [2] 16.4% | [5] 15.3%
active: [1] -7.55% | [3] -25.7% | [4] -44.7% | [6] -19.8% | [7] -48.2% | [8] 1.61% | [9] -11.9% | [10] -16.9% | [11] -35.4% | [12] -17% | [13] 7.97% | [14] -8.87% | [15] -52.1% | [16] -24.1% | [17] -58% | [18] -20%

O=C(Nc1cnn2ccc(N3CCC[C@@H]3c3cc(F)ccc3F)nc12)N1CC[C@H](O)C1
inactive: [1] 99.5% | [2] 81.1% | [3] 82.8% | [4] 99.8% | [5] 103% | [6] 88.3% | [8] 95.5% | [9] 96.8% | [10] 72.1% | [11] 91.1% | [12] 80.4% | [13] 114% | [14] 117% | [15] 79.6% | [16] 105% | [17] 99.9% | [18] 97%
active: [7] 2.72%

C#Cc1cccc(Nc2ncnc3cc4c(cc23)OCCOCCOCCO4)c1
active: [4] 7.84% | [15] -17%
inactive: [1] 42.5% | [2] 42% | [3] 27.2% | [5] 16.3% | [6] 28.4% | [7] 24.1% | [8] 73.3% | [9] 53.3% | [10] 53.5% | [11] 70% | [12] 53.9% | [13] 60.4% | [14] 63.2% | [16] 15.2% | [17] 40.9% | [18] 58.5%

CNC(=O)CN1CCC(Oc2cc3c(Nc4cccc(Cl)c4F)ncnc3cc2OC)CC1
inactive: [1] 32.1% | [2] 42.7% | [3] 26.3% | [6] 10.6% | [7] 44.2% | [8] 64.7% | [9] 51.7% | [10] 63.8% | [11] 70.9% | [12] 45.6% | [13] 25.3% | [14] 70.5% | [17] 46.3% | [18] 56.6%
active: [4] 1.03% | [5] 8.22% | [15] -22.4% | [16] -25.2%

CNC(=O)c1cc(Oc2ccc(NC(=O)Nc3ccc(Cl)c(C(F)(F)F)c3)c(F)c2)ccn1
active: [1] -3.92% | [2] -40.4% | [3] -43.1% | [4] -3.33% | [5] 0.875% | [6] 1.01% | [7] -61.7% | [8] 1.42% | [9] -7.86% | [10] -32.6% | [11] -34% | [12] -1.84% | [13] 3.12% | [14] 8.63% | [15] -16.7% | [16] -20.8% | [17] 0.719% | [18] -14.3%

Reference: PubChem BioAssay (NCI)
